# High-throughput results (PubChem BioAssay)
# Shown are actives, neighbours in structure and some others; about 3.1% of the full set was active somewhere.
# UBC13 polyUb: blocks human UBC13 polyubiquitin chain formation; P61088; TR-FRET; inhibition, % at 20 µM; actives 0.47% (n = 330,000); in the data active = inhibition above about 45%, passing the limit was not always enough
# ATG4B inhibitor: inhibitors of human ATG4B cysteine protease; actives 0.51% (n = 340,000); ATG4B cleavage of LC3-PLA2, NBD-HPC fluorescence, 1 h; inhibition, % at 8.33 µM; Q9Y4P1; in the data active = inhibition above about 40%
# PREPL inh: inhibits the human prolyl oligopeptidase-like enzyme | actives 0.68% (n = 320,000) | recombinant PREPL, fluorescence polarization activity-based probe | AID 2751 | inhibition, % at 5.96 µM; in the data active = inhibition above about 43%;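 note: 0% = enzyme with DMSO and 100% = wells lacking enzyme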
# Target sequence (Q4J6C6 whole entry, looked up): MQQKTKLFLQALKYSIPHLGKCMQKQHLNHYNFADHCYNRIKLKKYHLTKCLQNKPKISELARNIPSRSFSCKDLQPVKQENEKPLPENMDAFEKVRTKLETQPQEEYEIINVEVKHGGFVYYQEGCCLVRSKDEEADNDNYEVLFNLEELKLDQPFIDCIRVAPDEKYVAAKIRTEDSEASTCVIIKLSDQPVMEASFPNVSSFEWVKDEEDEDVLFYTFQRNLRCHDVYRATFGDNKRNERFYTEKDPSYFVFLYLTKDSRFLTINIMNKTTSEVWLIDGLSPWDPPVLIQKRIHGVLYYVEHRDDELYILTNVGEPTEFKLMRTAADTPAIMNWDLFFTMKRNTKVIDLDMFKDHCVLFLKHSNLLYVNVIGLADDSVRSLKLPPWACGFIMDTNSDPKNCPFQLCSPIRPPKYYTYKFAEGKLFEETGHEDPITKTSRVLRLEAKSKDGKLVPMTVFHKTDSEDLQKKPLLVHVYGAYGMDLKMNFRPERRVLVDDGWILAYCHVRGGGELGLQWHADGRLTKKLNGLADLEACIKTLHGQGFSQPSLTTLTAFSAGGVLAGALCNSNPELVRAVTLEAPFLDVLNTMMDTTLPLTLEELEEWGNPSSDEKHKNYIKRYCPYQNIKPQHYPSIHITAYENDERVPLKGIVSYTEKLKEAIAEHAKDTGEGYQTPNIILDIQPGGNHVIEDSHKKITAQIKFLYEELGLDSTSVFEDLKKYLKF
# MEKK3 PB1 HTS: raises or lowers MEK5 binding to the human MEKK3 PB1 domain; bead-based flow cytometry, Alexa488-MEK5 binding to MEKK3; actives lie on both sides; 0 = blocked by unlabeled MEK5, 100 = vehicle; actives 1.4% (n = 290,000); Q99759; binding response (% of control), % at 10 µM;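 active = binding response more than 3 SD above or below the average of its plate-row segment, actives on both sides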;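 note: Alexa488 bead fluorescence after subtracting the streptavidin-only scavenger bead signal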
# MEKK2 WT-MEK5: raises or lowers MEK5 binding to wildtype human MEKK2 PB1 domain | Q9Y2U5 | bead flow cytometry, Alexa488-MEK5 binding to MEKK2 WT; actives lie on both sides | binding response (% of control), % at 10 µM | actives 1.1% (n = 290,000); in the data active = binding response below about 67% or above about 130%
# MEKK2 mut-MEK5: signal of MEK5 binding to mutant human MEKK2 PB1 domain; percent response, % at 10 µM; AID 1530; actives 0.35% (n = 290,000); bead flow cytometry, Alexa488-MEK5 binding to MEKK2 mutant; in the data active = percent response above about 24%, passing the limit was not always enough
# ATG4B confirm: confirmation of human ATG4B inhibitors; shares compounds with ATG4B inhibitor; ATG4B protease fluorescent substrate cleavage assay; inhibition, % at 8.33 µM; actives 92% (n = 320); in the data active = inhibition above about 39%
# PLA2 ctr: inhibits human PLA2, flagging false ATG4B inhibitors | actives 66% (n = 1,600) | purified PLA2, NBD-C6-HPC fluorescence, 45 min | inhibition, % at 8.33 µM | shares compounds with ATG4B inhibitor; in the data active = inhibition above about 50%
# Starred values were filed as active, the others as inactive; / = not tested or not shown.
SMILES,UBC13 polyUb,ATG4B inhibitor,PREPL inh,MEKK3 PB1 HTS,MEKK2 WT-MEK5,MEKK2 mut-MEK5,PLA2 ctr,others
Cc1cc(C(=O)N/N=C/c2cc(Br)cc(Br)c2OC(=O)c2cccc(F)c2)n[nH]1,-7,44*,0,106,91,-6,42,
CCn1c(SCC(=O)N/N=C/C(C)=C/c2ccco2)nnc1-c1ccccc1,-16,10,17,104,99,2,/,
COc1ccc(-n2c(=S)[nH]c3cc(C(=O)NCc4cccnc4)ccc3c2=O)cc1,1,-4,10,105,103,-3,/,
O=C(CSc1nc2ccccc2c(=O)n1Cc1ccccc1)Nc1ccc(Br)cc1C(=O)O,-5,45*,-2,100,95,0,39,ATG4B confirm=60*
CN1C(=O)C(N=Nc2ccccc2C(=O)O)N(C)C1=S (stereo not given),-184,41*,-3,100,91,-8,40,ATG4B confirm=70*
O=c1n(Cc2ccccc2Cl)nc2n1-c1ccccc1SC2,5,52*,-3,94,89,-6,54*,
COc1cc(/C=C/C(O)=C/C(=O)/C=C/c2ccc(O)cc2)ccc1O,-60,48*,14,/,/,/,47,
N#CC1(NC(=O)COC(=O)C23CC4CC(CC(O)(C4)C2)C3)CCCCC1,3,-1,5,101,105,5,/,
CCc1nc(N2CCN(Cc3ccc4c(c3)OCO4)CC2)c2oc3ccccc3c2n1,8,49*,-16,101,113,5,70*,
CC(C)(C)OC(=O)N1CCN(C(=O)c2[nH]cnc2C(=O)Nc2cccc(Cl)c2)CC1,4,-8,13,/,/,/,/,
O=C(CNC(=O)c1ccc(Cl)cc1Cl)OCc1nnc(-c2ccccc2)o1,-3,-1,-53,/,/,/,/,
CC(C)c1ccc(NC(=O)NCc2ccc(F)cc2)cc1,7,61*,-5,95,94,-3,67*,
COc1ccc([N+](=O)[O-])cc1NC(=O)CSc1nc(C)cc(C)n1,-6,2,-5,108,106,-1,/,
CN(C)c1ccc(C(C(=O)NCC2CCCO2)N(C(=O)c2snc(C(N)=O)c2N)c2ccc3c(c2)OCO3)cc1 (stereo not given),38,8,10,99,99,-3,/,
NC(=O)c1ccc(NCCc2ccccc2)c([N+](=O)[O-])c1,-29,49*,5,101,99,-5,66*,
COc1ccc(C2CC(O)(c3ccccc3)Oc3c(C)ccc(C)c32)cc1 (stereo not given),-10,56*,-6,98,92,-9,65*,
Cc1ccc2cc(CN(Cc3ccc4c(c3)OCO4)Cc3nnnn3Cc3ccco3)c(=O)[nH]c2c1C,6,-11,-6,96,96,1,/,
N#Cc1cccc(C(=O)Nc2cc(S(=O)(=O)N3CCOCC3)ccc2N2CCCC2)c1,-3,6,30,/,/,/,/,
CCOc1ccc(NCc2ccccc2OCc2cccc(F)c2)cc1,-6,46*,21,93,98,-3,36,ATG4B confirm=60*
COc1ccc(-n2c(=O)c3c4c(sc3n3c(=S)[nH]nc23)COC(C(C)C)C4)cc1 (stereo not given),1,4,2,101,97,6,/,
O=c1nc2onnc2c(C=NO)[nH]1,/,0,/,/,/,/,/,
CCc1ccccc1NC(=S)NCCSc1ccc(Cl)cc1,-3,66*,1,82,80,-12,80*,
CC(=O)NCCSc1ccc(S(=O)(=O)N2CCCC2)cn1,-5,-3,8,/,/,/,/,
Cc1cc2cc(CNC(=O)Cc3ccc([N+](=O)[O-])cc3)ccc2n1C,-5,-8,22,92,88,-9,/,
OC(CCCN1CCC(O)(c2ccc(Cl)cc2)CC1)c1ccc(F)cc1 (stereo not given),5,3,-19,90,93,4,/,
SMILES,UBC13 polyUb,ATG4B inhibitor,PREPL inh,MEKK3 PB1 HTS,MEKK2 WT-MEK5,MEKK2 mut-MEK5,PLA2 ctr,others
COc1ccc(CN(C)C(=O)c2cccc(S(=O)(=O)N3CCCc4ccccc43)c2)c(OC)c1OC,/,-19,/,/,/,/,/,
CCN1CCN(C(=O)c2cc(-c3ccc(Cl)s3)nc3ccccc23)CC1,25,-9,/,96,100,-1,/,
O=C(NNc1cc(C(F)(F)F)nc2ccccc12)Nc1cccc(Cl)c1,-2,85*,-13,89,89,-20,85*,
Cc1cccc(C)c1NS(=O)(=O)c1ccc(OCCNS(C)(=O)=O)cc1,0,0,9,102,107,1,/,
O=C(c1ccc(N2CCCS2(=O)=O)cc1)N1CCN(c2ccccc2)CC1,-6,-2,-6,102,100,-3,/,
O=C(Cc1cn(Cc2cccc(Cl)c2)c2ccccc12)N1CCCCCC1,-5,50*,20,104,102,-1,47,
CCOC(=O)N1CCN(c2ncnc3scc(-c4ccc(Cl)cc4)c23)CC1,4,-3,-3,109,106,8,/,
Cc1ccccc1Cn1cc(NC(=O)CSc2nc3c(c(C(F)(F)F)n2)CCc2ccccc2-3)cn1,-2,78*,-6,106,106,5,73*,
N#C/C(=C/c1ccc(N2CCCCC2)cc1)c1cccc(F)c1,-6,8,-9,104,100,1,/,
O=c1c2ccccc2nc(-c2ccoc2)n1CCc1ccccc1,-2,42*,-4,100,100,2,36,ATG4B confirm=65*
CN(C)c1ccc(NC(=O)CN2CCN(CC(=O)Nc3ccc(F)cc3)CC2)cc1,5,-4,24,109,117,18,/,
O=C(CCCSc1nc2ccccc2c(=O)[nH]1)c1ccc(F)cc1,7,-5,2,118,105,0,/,
COc1cccc(-n2c(SCc3cc(=O)oc4cc(O)c(O)cc34)nc3ccccc3c2=O)c1,/,99*,33,102,90,-3,100*,
Cc1cc(C(=O)N/N=C\c2cc(C(C)(C)C)ccc2O)n[nH]1,2,47*,1,103,103,3,55*,
O=Cc1cc(N=Nc2ccccc2Cl)ccc1O,-47,56*,15,99,90,-2,77*,
O=C1C(Nc2ccccc2)=C/C(=N/S(=O)(=O)c2cccs2)c2ccccc21,/,72*,30,93,90,-2,78*,
CC1CCN(S(=O)(=O)N2CCC(C(=O)NCCN3CCOCC3)CC2)CC1,5,-3,4,77,83,-13,/,
